From PubChem BioAssay (Tox21)
Results filed as inconclusive are left out. Calls of active or inactive are those of the source. Unless noted, the call rests on the fitted dose curve; in most records, active means well fitted curve in the direction sought with a large enough effect in the repeat runs; inconclusive means weak or mixed curves; inactive means no such curve, though single readings can be large; an effect the other way counts as inactive or inconclusive.

Key:
[1] = qHTS assay to identify small molecule antagonists of the estrogen receptor alpha (ER-alpha) signaling pathway using the BG1 cell line in the presence of 0.1 nM 17-beta-estradiol - cell viability counter screen (AID 1259241); further: nearly all actives have a fitted effect of over 40% in size
In short: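 CellTiter-Fluor read (30 min, 37C) on ER-alpha/ERE-luc VM7Luc4E2 cells; 22 hr compound treatment; agonist 0.1 nM E2 final; same-well multiplex.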

[2] = qHTS assay to identify small molecule antagonists of the androgen receptor (AR) signaling pathway using the MDA cell line in the presence of 0.5 nM R1881 - cell viability counter screen (AID 1259242); further: nearly all actives have a fitted effect of over 45% in size
In short: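 Viability of MDA-kb2 cells was multiplexed with the luciferase AR readout; after 16 hr with compounds and R1881 at 0.5 nM final, CellTiter-Fluor fluorescence was recorded.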

[3] = qHTS assay to identify small molecule phospholipidosis (PLD) inducers (AID 1259344; active means well fitted curve in the direction sought with a large enough effect; an effect the other way counts as inactive or inconclusive)
In short: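 Fluorescent phospholipid staining (LipidTOX Red) measured by automated microscopy in fixed HepG2 cells after 24 h treatment; nuclei counterstained with Hoechst 33342; amiodarone as reference inducer.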

[4] = qHTS assay to identify small molecule HDAC inhibitors (AID 1259364);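 further: wild-type HCT-116 cells with endogenous class I/II HDAC activity; top concentration of the series differs between compounds; nearly all actives have a fitted effect of over 45% in size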
In short: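 Read-out: luminescence of HDAC-Glo I/II reagent, 30 min RT, reflecting class I/II deacetylase activity in whole HCT-116 cells pre-exposed 2 h to DMSO-dissolved compounds.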

[5] = qHTS assay to identify small molecule HDAC inhibitors - cell viability counter screen (AID 1259365); further: series mostly up to about 92 µM; nearly all actives have a fitted effect of over 50% in size
In short: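 To flag cytotoxic hits, 1,500 wild-type HCT-116 cells per well, plated the day before, receive test compounds for 2hr at 37 C before CellTiter-Glo reagent and a luminescence read.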

[6] = qHTS assay to identify small molecule agonists of the sonic hedgehog signaling (Shh) pathway - cell viability counter screen (AID 1259366); further: nearly all actives have a fitted effect of over 50% in size
In short: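 Fluorescence from CellTiter-Fluor reports live cells in this counter screen. NIH/3T3-derived Gli1-Luc reporter cells receive test compounds for 24hr at 37C; reagent goes in at 23hr.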

[7] = qHTS assay to identify small molecule antagonists of the sonic hedgehog signaling (Shh) pathway - cell viability counter screen (AID 1259367); further: nearly all actives have a fitted effect of over 55% in size; further: potency means the concentration at half of the fitted maximal effect
In short: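 Using CellTiter-Fluor, viability of Gli1-Luc reporter 3T3 cells is read by fluorescence in the wells used for the Shh luciferase assay. Treatment lasts 23 hr with conditioned medium, then reagent 1 hr at 37C.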

[8] = qHTS assay to identify small molecule agonists of the sonic hedgehog signaling (Shh) pathway (AID 1259368; calls by dose curve;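 further: NIH/3T3-derived 3T3Gli1-Luc cells carrying a stable Gli1-driven firefly luciferase reporter; series mostly up to about 92 µM; nearly all actives have a fitted effect of over 15% in size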)
In short: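 A Gli1 transcriptional response element controlled firefly luciferase in 3T3Gli1-Luc cells. Compounds and a positive control were added 4 hr after plating, and cells were incubated a further 24 hr at 37 C before luminescence detection.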

[9] = biological target: Estrogen receptor (Homo sapiens) (UniProt P03372); test: qHTS assay to identify small molecule antagonists of the estrogen receptor alpha (ER-alpha) signaling pathway using the BG1 cell line in the presence of 0.1 nM 17-beta-estradiol (AID 1259244); further: nearly all actives have a fitted effect of over 50% in size
Chain of Estrogen receptor (Homo sapiens) (P03372 whole entry, looked up): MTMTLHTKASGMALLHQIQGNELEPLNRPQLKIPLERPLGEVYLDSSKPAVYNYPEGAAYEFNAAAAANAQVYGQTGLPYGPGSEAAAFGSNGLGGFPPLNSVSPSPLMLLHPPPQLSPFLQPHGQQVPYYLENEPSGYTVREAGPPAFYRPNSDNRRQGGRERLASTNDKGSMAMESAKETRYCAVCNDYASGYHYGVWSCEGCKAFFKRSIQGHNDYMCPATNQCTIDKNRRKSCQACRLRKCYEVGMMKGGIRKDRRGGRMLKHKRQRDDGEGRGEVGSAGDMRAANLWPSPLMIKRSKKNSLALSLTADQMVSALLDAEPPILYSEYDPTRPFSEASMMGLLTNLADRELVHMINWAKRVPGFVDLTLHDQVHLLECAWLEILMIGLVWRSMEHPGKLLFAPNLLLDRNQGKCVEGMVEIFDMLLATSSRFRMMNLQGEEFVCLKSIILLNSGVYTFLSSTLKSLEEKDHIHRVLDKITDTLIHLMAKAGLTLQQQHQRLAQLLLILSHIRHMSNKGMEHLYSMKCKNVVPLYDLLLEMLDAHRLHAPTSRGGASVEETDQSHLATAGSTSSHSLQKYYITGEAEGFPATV
In short: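 Estradiol at 0.1 nM (final) stimulates the endogenous ER-alpha of VM7Luc4E2 cells carrying an ERE-driven luciferase; compounds are co-incubated 22 h at 37C and luciferase output quantified by luminescence.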
On the % scale 0 is the no-effect control and ±100 the full control effect.

O=C(O)[C@@H]1CSCN1
inactive: Potency [1] | outcome [2] | outcome [3] | Potency [4] | outcome [5] | Potency [6] | Potency [7] | Potency [8]

Cc1ccccc1C(=O)Nc1ccc(C(=O)N2CCCC(O)c3cc(Cl)ccc32)c(C)c1 (stereo not given)
inactive: Potency [1] | outcome [2] | Potency [4] | outcome [5] | Potency [6] | Potency [7] | Potency [8]

C=O
inactive: Potency [1] | outcome [2] | outcome [3] | Potency [4] | outcome [5] | Potency [6] | Potency [8]

OCc1ccccc1O
inactive: Potency [1] | outcome [2] | outcome [3] | Potency [4] | Potency [6] | Potency [7] | Potency [8]

CC(C)NC[C@@H](O)COc1cccc2ccccc12
inactive: Potency [1] | outcome [2] | outcome [3] | Potency [4] | outcome [5] | Potency [6] | Potency [7] | Potency [8]

CN1[C@@H]2CC[C@H]1CC(OC(=O)c1c[nH]c3ccccc13)C2 (stereo not given in full)
inactive: Potency [1] | outcome [2] | outcome [3] | Potency [4] | outcome [5] | Potency [6] | Potency [8]

O=C(O)CN(CCN(CC(=O)O)CC(=O)O)CCN(CC(=O)O)CC(=O)O
inactive: activity change, negative = cytotoxicity [1] -1.86% [at 19 µM] | viability change, negative = cytotoxic [2] 3.41% [at 19 µM] | outcome [3] | activity change, negative = inhibition [4] 3.25% [at 19 µM] | activity change, negative = cytotoxicity [5] 3.61% [at 19 µM] | viability change, negative = cytotoxic [6] -18.4% [at 19 µM] | viability change, negative = cytotoxic [7] -7.04% [at 19 µM] | activity change [8] 0.166% [at 18.9 µM, hits give high values]

Nc1ccc2ccccc2c1S(=O)(=O)O
inactive: Potency [1] | outcome [2] | Potency [4] | outcome [5] | Potency [6] | Potency [7]

CC(C)NCC(O)COc1ccc(CCOCC2CC2)cc1 (stereo not given)
inactive: Potency [1] | outcome [2] | outcome [3] | Potency [4] | outcome [5] | Potency [6] | Potency [7] | Potency [8]

CC1=CC(=O)CC(C)(C)C1=O
inactive: Potency [1] | outcome [2] | Potency [9] | outcome [5] | Potency [6] | Potency [7] | Potency [8]

C/C(=N\O)[C@@H](C)NCC(C)(C)CN[C@H](C)/C(C)=N/O
inactive: Potency [1] | outcome [2] | Potency [4] | outcome [5] | Potency [6] | Potency [7] | Potency [8]

CCOc1ccc(NS(=O)(=O)c2ccc(N)cc2)nn1
inactive: Potency [1] | outcome [2] | outcome [3] | Potency [4] | outcome [5] | Potency [6] | Potency [7] | Potency [8]

CCCCCCOc1ccc(N)cc1
inactive: Potency [1] | outcome [2] | Potency [9] | outcome [5] | Potency [6] | Potency [8]

CN1C(=O)CC(c2ccccc2)C1=O (stereo not given)
inactive: Potency [1] | outcome [2] | outcome [3] | Potency [4] | outcome [5] | Potency [6] | Potency [7] | Potency [8]

CCNCCO
inactive: Potency [1] | outcome [2] | Potency [4] | outcome [5] | Potency [6] | Potency [7] | Potency [8]

CC/C=C\CCOC(=O)CCCCC
inactive: Potency [1] | outcome [2] | Potency [9] | Potency [4] | Potency [6] | Potency [7] | Potency [8]

CN1CCC[C@@H]1Cc1c[nH]c2ccc(CCS(=O)(=O)c3ccccc3)cc12
inactive: Potency [1] | outcome [2] | Potency [4] | outcome [5] | Potency [6] | Potency [7] | Potency [8]

Oc1ccccc1C=NCc1ccccc1
inactive: Potency [1] | outcome [2] | outcome [3] | Potency [4] | outcome [5] | Potency [6] | Potency [7] | Potency [8]

ClC(Cl)Cl
inactive: Potency [1] | outcome [2] | outcome [3] | Potency [4] | outcome [5] | Potency [8]
active: Potency [7] 42.9 µM

NC/C=C/C(=O)O
inactive: Potency [1] | outcome [2] | outcome [3] | Potency [4] | outcome [5] | Potency [6] | Potency [7] | Potency [8]

CN(C)CC[C@@H](c1ccc(Cl)cc1)c1ccccn1
inactive: Potency [1] | outcome [2] | PLD induction [3] 19.5% [at 1.53 µM] | Potency [4] | outcome [5] | Potency [6] | Potency [8]

CCc1nnc(NS(=O)(=O)c2ccc(N)cc2)s1
inactive: Potency [1] | outcome [2] | outcome [3] | Potency [4] | outcome [5] | Potency [6] | Potency [7] | Potency [8]

CCN1CC(CCN2CCOCC2)C(c2ccccc2)(c2ccccc2)C1=O (stereo not given)
inactive: Potency [1] | outcome [2] | outcome [3] | Potency [4] | outcome [5] | Potency [8]

CCC1(C)NC(=O)NC1=O (stereo not given)
inactive: Potency [1] | outcome [2] | Potency [4] | outcome [5] | Potency [6] | Potency [7] | Potency [8]

CC1(C)S[C@@H]2[C@H](NC(=O)C(C(=O)O)c3ccccc3)C(=O)N2[C@H]1C(=O)O (stereo not given in full)
inactive: Potency [1] | outcome [2] | outcome [3] | Potency [4] | outcome [5] | Potency [6] | Potency [7] | Potency [8]

NC(=O)Cc1cccc(C(=O)c2ccccc2)c1N
inactive: Potency [1] | outcome [2] | PLD induction [3] -0.295% [at 7.66 µM] | Potency [4] | outcome [5] | Potency [6] | Potency [7] | Potency [8]
